APEX1 inh = APE1 (human) endonuclease inhibition | P27695 | recombinant APE1, TAMRA/BHQ-2 abasic DNA cleavage fluorescence | Potency, µM (doses to about 65.8 µM), inactives show at the highest dose activity change, negative = inhibition, usual class: inhibitors | 0.35% of 350,000 active;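 note: potency is the fitted concentration of half-maximal effect; plate controls were vehicle for no effect and reference inhibitor for full effect; nearly all actives have a fitted effect of over 55% in size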
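APE1 at 0.75 nM final was preincubated with compound 15 min at room temperature, then 50 nM double-stranded THF abasic-site substrate (5'-TAMRA/3'-BHQ-2) was added. Fluorescence (ex 525/em 598 nm) was read kinetically; third-minus-first read gave activity.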
GCN5L2 inh = GCN5L2 (KAT2A) acetyltransferase inhibition; Q92830; GCN5L2 HAT assay, ThioGlo1 CoA-SH fluorescence; Potency, µM (titrated, usually from 58.9 µM), inactives show at the highest dose activity change, negative = inhibition, hits mostly inhibitors; 0.21% of 390,000 active; note: potency is the fitted concentration of half-maximal effect
Target sequence (Q92830 whole entry, looked up): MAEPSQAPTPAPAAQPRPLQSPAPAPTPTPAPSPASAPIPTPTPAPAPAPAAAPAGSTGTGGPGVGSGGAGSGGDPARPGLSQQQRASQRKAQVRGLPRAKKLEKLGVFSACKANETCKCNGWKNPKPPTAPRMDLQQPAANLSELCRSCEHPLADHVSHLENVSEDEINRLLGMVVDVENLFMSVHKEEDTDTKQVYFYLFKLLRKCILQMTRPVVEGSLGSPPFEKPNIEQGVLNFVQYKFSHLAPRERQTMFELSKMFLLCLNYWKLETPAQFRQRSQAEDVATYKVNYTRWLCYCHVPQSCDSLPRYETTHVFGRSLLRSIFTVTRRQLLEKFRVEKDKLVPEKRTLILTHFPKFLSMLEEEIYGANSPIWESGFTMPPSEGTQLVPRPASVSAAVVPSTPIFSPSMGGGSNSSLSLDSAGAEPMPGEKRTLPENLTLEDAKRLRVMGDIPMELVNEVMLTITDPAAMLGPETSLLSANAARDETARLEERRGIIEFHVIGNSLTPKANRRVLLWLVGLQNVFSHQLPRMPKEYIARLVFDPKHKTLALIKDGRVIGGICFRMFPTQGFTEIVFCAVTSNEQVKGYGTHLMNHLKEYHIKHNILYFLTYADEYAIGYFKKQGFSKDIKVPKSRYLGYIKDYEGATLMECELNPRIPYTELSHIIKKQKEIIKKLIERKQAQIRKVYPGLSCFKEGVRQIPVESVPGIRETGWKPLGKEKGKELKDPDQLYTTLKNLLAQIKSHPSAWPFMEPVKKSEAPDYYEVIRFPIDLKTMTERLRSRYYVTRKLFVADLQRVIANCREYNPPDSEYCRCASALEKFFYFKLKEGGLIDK
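Free CoA generated was detected with ThioGlo1 (50uM) fluorescence at Ex340nm/Em540nm, read immediately and after 20 min at room temperature. Enzyme, 20 nM in HEPES pH 7.5 buffer, saw compounds 15 min before adding 75uM H3(1-25) peptide and 70uM acetyl-CoA.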
RECQ1 helicase = RECQ1 (human) helicase inhibition. RECQ1 DNA unwinding, red fluorescence kinetic read. Potency, µM (doses to about 57.3 µM), for the others: at the highest dose activity, negative = inhibition, most hits filed as inhibitors. 0.54% of 240,000 active. AID 2549;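 note: potency is the fitted concentration of half-maximal effect; plate controls were vehicle for no effect and no enzyme for full effect; nearly all actives have a fitted effect of over 30% in size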
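50 nM RECQ1T1 preincubated 15 min with compound in Tris pH 8.0 buffer with MgCl2, DTT, Tween-20 and 2.5 ug/ml poly(dI-dC); started with 200 nM TAMRA/BHQ-2 forked duplex and 2 mM ATP. Unwinding read as fluorescence (525/598 nm), two reads 2 h apart.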
BLM inh = inhibitors of human Bloom syndrome helicase BLM | P54132 | recombinant BLM DNA unwinding, fluorescence dequenching | Potency, µM (series often up to 56.1 µM), without a hit: at the top dose activity change, negative = inhibition, most hits filed as inhibitors | 0.2% of 350,000 active;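 note: potency is the fitted concentration of half-maximal effect; plate controls were vehicle for no effect and no enzyme for full effect; nearly all actives have a fitted effect of over 35% in size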
PI5P4Ka inh = blocks human PI5P4K alpha kinase activity; PI5P4Kalpha enzyme, ADP-Glo luminescence, 60 min; stronger effect = lower value; max response, %; 1.2% of 330,000 active; AID 652105; active = max response of -50% or lower; inconclusive = between -30% and -50%; inactive = -30% or higher; note: value at the top dose of about 77 µM
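Luminescence from ADP-Glo served as readout of PI5P4Kalpha activity in a qHTS format. Reaction: enzyme, substrate, compound, ATP at 5 microM final, 60 min at RT.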
FEN1 inh = human FEN1 inhibition; Potency, µM (series often up to 114 µM), for the others: at the top dose activity change, negative = inhibition, hits mostly inhibitors; 0.35% of 390,000 active; Recombinant FEN1 flap cleavage, fluorescence, 15 min; AID 588795; note: potency is the fitted concentration of half-maximal effect; nearly all actives have a fitted effect of over 65% in size
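Recombinant FEN1 (10 nM) was preincubated with pin-transferred compounds for 15 min at room temperature, then flap DNA substrate (50 nM final) was added. Plates were read at 0 and 15 min, and normalized concentration–response data were fitted to a four-parameter Hill equation.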
ADP-Glo interf = ADP-Glo luciferase interference, PI5P4K counter-screen. Potency, µM (highest dose often 76.9 µM), without a hit: at the top dose activity change, negative = inhibition, actives largely listed as inhibitors. 1,100 tested, under 10 active. shares compounds with PI5P4Ka inh. ADP-Glo detection counter-screen, luciferase luminescence, no enzyme
Numbers without * were called inactive; [ ] = remark or other dose. Compounds with a hit are over-represented: about 1.5% of the library has one in this group of screens. Unless noted, calls come from the whole dose curve; as a rule, active = well fitted curve in the direction sought with a large enough effect; inconclusive = small, poorly fitted or top-dose-only effect, or another doubt; inactive = no such curve, though single readings can be large; an effect the other way counts as inactive or inconclusive. Unless noted, % is set by controls: 0 for no effect and ±100 for the full control effect.

O=C(c1cccc(-n2cccc2)c1)N1CCN(S(=O)(=O)c2ccccc2)CC1 was read as APEX1 inh 1.5µM*, GCN5L2 inh inconclusive, PI5P4Ka inh -68.5*, FEN1 inh inconclusive and ADP-Glo interf 2.8%.
CC(=O)Oc1ccc(C(=O)O)cc1OC(C)=O was read as APEX1 inh -5.1%, GCN5L2 inh 0.4%, RECQ1 helicase 5.7%, BLM inh -0.7% and FEN1 inh -2.7%.
`Cc1cc(NS(=O)(=O)c2ccc(NC(=O)Cc3cccs3)cc2)no1` gave APEX1 inh -5.1%, GCN5L2 inh 1.3%, RECQ1 helicase 18.9%, BLM inh -2.8% and FEN1 inh -1.1%.
`CCc1cccc(NC(=O)CN2C(=O)CCc3cc(S(=O)(=O)N4CCOCC4)ccc32)c1` gave GCN5L2 inh 2.6%, BLM inh -1.1% and FEN1 inh -3.7%.
CCOc1ccc(S(=O)(=O)N2CCN(c3ccc(C)cc3C)CC2)cc1 was read as APEX1 inh 5.2%, GCN5L2 inh inconclusive, RECQ1 helicase inactive, BLM inh -6.6%, PI5P4Ka inh -109.7*, FEN1 inh 6.2% and ADP-Glo interf -2.4%.
`CC(=O)NC1C(=O)N(CCN2CCOCC2)c2ccc(C)cc21` (stereo not drawn) gave APEX1 inh inconclusive, GCN5L2 inh 2.9%, BLM inh -19.7%, PI5P4Ka inh 3.0 and FEN1 inh inconclusive.
COc1ccccc1N1CCN(C(=O)c2ccc(C(C)(C)C)cc2)CC1 was read as APEX1 inh -1.1%, GCN5L2 inh -2.0%, RECQ1 helicase -2.9%, BLM inh -5.5%, PI5P4Ka inh -61.8*, FEN1 inh 6.2% and ADP-Glo interf -6.4%.
Screening Cc1nc(NC(=O)c2ccccc2)sc1-c1cc(C(=O)N2CCOCC2)nn1CCO returned PI5P4Ka inh 2.3.
Screening O=C(CCCN1C(=O)/C(=C/c2ccccc2Cl)SC1=S)NCCCN1CCOCC1 returned APEX1 inh -10.1%, GCN5L2 inh -3.0%, BLM inh 1.0%, PI5P4Ka inh 5.7 and FEN1 inh -7.0%.
For CCCCCCNC(=O)c1cc(-c2ccco2)nc2ccccc12 the results were APEX1 inh 9.8%, GCN5L2 inh inconclusive, RECQ1 helicase inactive, BLM inh -12.4%, PI5P4Ka inh -85.7*, FEN1 inh -7.7% and ADP-Glo interf -8.6%.
Screening O=C(NCc1ccc2c(c1)OCO2)c1cc2ncc(Br)cn2n1 returned APEX1 inh inconclusive, GCN5L2 inh -13.3%, RECQ1 helicase -5.6%, BLM inh -23.2%, PI5P4Ka inh -65.2*, FEN1 inh 7.4% and ADP-Glo interf -3.7%.
